Assay results reported in PubChem BioAssay AID1347418 (Sanford-Burnham Center for Chemical Genomics, 2020).
Among all 1,300 compounds or so, about 750 (58%) were called active. Some of the results follow. Values without a mark were called inactive.

The molecules below were run against Sulfhydryl oxidase 1 (Homo sapiens) (UniProt O00391) (assay: inhibition of human sulfhydryl oxidase QSOX1 – biochemical, ROS-Glo H2O2 luminescence, HTS, primary screen (AID 1347418)). Conditions: recombinant QSOX1, ROS-Glo H2O2 luminescence; at 12.5 µM; hits give high values; active = any value above zero.
Sulfhydryl oxidase 1 (Homo sapiens), sequence (O00391 whole entry, looked up): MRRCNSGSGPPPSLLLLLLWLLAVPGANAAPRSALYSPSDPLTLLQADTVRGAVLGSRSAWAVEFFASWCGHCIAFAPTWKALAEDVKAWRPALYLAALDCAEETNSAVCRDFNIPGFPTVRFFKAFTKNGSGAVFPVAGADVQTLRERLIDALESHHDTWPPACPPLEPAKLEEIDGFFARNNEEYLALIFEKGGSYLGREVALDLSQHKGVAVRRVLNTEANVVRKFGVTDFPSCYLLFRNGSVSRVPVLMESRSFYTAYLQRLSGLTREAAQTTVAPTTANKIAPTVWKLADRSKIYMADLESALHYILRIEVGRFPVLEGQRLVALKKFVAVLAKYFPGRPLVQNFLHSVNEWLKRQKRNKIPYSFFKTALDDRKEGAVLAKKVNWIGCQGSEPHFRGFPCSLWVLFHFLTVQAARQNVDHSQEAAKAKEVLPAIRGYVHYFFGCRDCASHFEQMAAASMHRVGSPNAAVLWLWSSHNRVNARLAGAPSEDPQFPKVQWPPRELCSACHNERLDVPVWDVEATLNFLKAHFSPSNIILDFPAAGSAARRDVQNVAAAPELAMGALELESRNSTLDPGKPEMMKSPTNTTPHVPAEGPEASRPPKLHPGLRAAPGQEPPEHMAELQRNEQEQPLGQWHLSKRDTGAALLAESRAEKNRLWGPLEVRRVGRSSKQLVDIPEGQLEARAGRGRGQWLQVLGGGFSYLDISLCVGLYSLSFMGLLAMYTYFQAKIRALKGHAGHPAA

Q: For `Nc1ncnc2c1nc(Sc1ccc(Cl)cc1)n2C1OC2COP(=O)(O)O[C@@H]2[C@@H]1O` (stereo partly specified), which inhibition is on record?
A: Its inhibition is 1.8% (active).

Q: With `COC(=O)C1=CO[C@@H](O)[C@@H]2C(CO)=CC[C@H]12` as the molecule, how does the inhibition read?
A: The inhibition was -3.2%.

Q: With `O=C(O)CCCC[C@@H]1CCSS1` as the molecule, how does the inhibition read?
A: Its inhibition is -2.4%.

Q: With `CCc1cccc(N(C)C(N)=Nc2cccc3ccccc23)c1` as the molecule, how does the inhibition read?
A: Its inhibition is 8.7% (active).

Q: How did the inhibition turn out when `COc1ccc(-c2cc3ncc(C)n3c(Nc3ncccc3C(N)=O)n2)cc1OC` was run?
A: Its inhibition is -0.2%.

Q: For `Cc1nc(N=NC2=[C+]C3=C(C=C([N+](=O)[O-])[C+]=C3S(=O)(=O)[O-])C(S(=O)(=O)[O-])=[C+]2)c(COP(=O)([O-])O)c(C=O)c1O`, which inhibition is on record?
A: The inhibition was 2.8% (active).

Q: Which inhibition does the source give for `CC(=O)CCCCn1c(=O)c2c(ncn2C)n(C)c1=O` here?
A: Its inhibition is 5.8% (active).

Q: How did the inhibition turn out when `CCCCCCCCCCCCCCCCCCOC[C@H](COP(=O)([O-])OCC[N+](C)(C)C)OC` was run?
A: The inhibition was 3.3% (active).

Q: How did the inhibition turn out when `CC1CC2C3CCC4=CC(=O)C=C[C@]4(C)[C@@]3(F)[C@@H](O)C[C@]2(C)[C@@]1(O)C(=O)CO` (stereo partly specified) was run?
A: Its inhibition is 2.3% (active).

Q: For `COc1cc(C(O)CO)ccc1O` (stereo unspecified), which inhibition is on record?
A: The inhibition was 4.8% (active).

Q: Which inhibition does the source give for `NCC(O)(CS(=O)(=O)O)c1ccc(Cl)cc1` (stereo unspecified) here?
A: Its inhibition is 7.3% (active).

Q: `c1ccc2c(c1)CC(N1CCN(c3cccc4c3OCCO4)CC1)C2` was tested. Which inhibition did it give?
A: Its inhibition is 4.5% (active).

Q: Which inhibition does the source give for `CSc1ccc2c(c1)C(N1CCN(C)CC1)Cc1ccccc1S2` (stereo unspecified) here?
A: The inhibition was -0.9%.

Q: For `O=C(O)/C=C/C(O)c1ccc(Cl)cc1` (stereo unspecified), which inhibition is on record?
A: Its inhibition is -2.6%.

Q: How did the inhibition turn out when `Cc1nc2sccn2c(=O)c1CCN1CCC(=C(c2ccc(F)cc2)c2ccc(F)cc2)CC1` was run?
A: The inhibition was 1.1% (active).

Q: `c1cc(CN2CCCCC2)cc(OCCCNc2nc3ccccc3s2)c1` was tested. Which inhibition did it give?
A: Its inhibition is 3.8% (active).

Q: With `C=CC(N)CCC(=O)O` (stereo unspecified) as the molecule, how does the inhibition read?
A: The inhibition was 0.6% (active).

Q: How did the inhibition turn out when `CCCCCCCCCCCCCCCC(=O)NCCO` was run?
A: Its inhibition is -1.3%.

Q: Which inhibition does the source give for `Clc1ccc2c(c1)N=C(N1CCNCC1)c1ccccc1N2` here?
A: Its inhibition is 23.2% (active).

Q: With `CCN1CCC[C@H]1CNC(=O)c1cc(S(N)(=O)=O)ccc1OC` as the molecule, how does the inhibition read?
A: The inhibition was -1.2%.

Q: `CC(C)NNC(=O)c1ccncc1` was tested. Which inhibition did it give?
A: The inhibition was 1.1% (active).

Q: Which inhibition does the source give for `CN1CCc2cc(Cl)c(O)cc2[C@@H](c2ccccc2)C1` here?
A: The inhibition was 10.2% (active).

Q: With `CCC1(c2ccccc2)C(=O)NCNC1=O` as the molecule, how does the inhibition read?
A: The inhibition was 2.4% (active).

Q: For `O=c1ccc2ccc(O)c(O)c2o1`, which inhibition is on record?
A: Its inhibition is 31.6% (active).

Q: For `N[C@H](CO)C(=O)O`, which inhibition is on record?
A: Its inhibition is 1.4% (active).

Q: For `c1cnc(N2CCN(Cc3ccc4c(c3)OCO4)CC2)nc1`, which inhibition is on record?
A: Its inhibition is -0.2%.

Q: How did the inhibition turn out when `Nc1nnc(-c2cccc(Cl)c2Cl)c(N)n1` was run?
A: The inhibition was -3.6%.

Q: `CCN(CC)CCOC(=O)c1cc(Cl)c(N)cc1OC` was tested. Which inhibition did it give?
A: The inhibition was -5.7%.

Q: For `CN1C(C(=O)Nc2ccccn2)=C(O)c2ccccc2S1(=O)=O`, which inhibition is on record?
A: The inhibition was -4.7%.

Q: Which inhibition does the source give for `O=C(NCCN1CCOCC1)c1ccc(Cl)cc1` here?
A: Its inhibition is -3.4%.

Q: Which inhibition does the source give for `CC(C)(C)c1ccc(C(=O)CCCN2CCC(OC(c3ccccc3)c3ccccc3)CC2)cc1` here?
A: Its inhibition is -3.2%.

Q: For `CC(C)NCC(O)COc1cccc2[nH]ccc12` (stereo unspecified), which inhibition is on record?
A: Its inhibition is 1.4% (active).

Q: Which inhibition does the source give for `COc1ccccc1CNCCCCCCNCCCCCCCCNCCCCCCCNc1ccccc1OC` here?
A: Its inhibition is 1.8% (active).

Q: With `Cn1c(=O)c2c(nc(/C=C/c3cccc(Cl)c3)n2C)n(C)c1=O` as the molecule, how does the inhibition read?
A: Its inhibition is 11.3% (active).

Q: With `CN1C2CC(OC(=O)[C@H](CO)c3ccccc3)CC1C1OC12` (stereo partly specified) as the molecule, how does the inhibition read?
A: The inhibition was -3.1%.

Q: For `NC/C=C\C(=O)O`, which inhibition is on record?
A: The inhibition was -0.4%.

Q: Which inhibition does the source give for `NC(=O)OCC(COC(N)=O)c1ccccc1` here?
A: The inhibition was 1.7% (active).

Q: Which inhibition does the source give for `COc1ccc2[nH]cc(CCNC(C)=O)c2c1` here?
A: The inhibition was 5.6% (active).

Q: How did the inhibition turn out when `C[C@](N)(Cc1ccc(O)c(O)c1)C(=O)O` was run?
A: Its inhibition is 8.7% (active).

Q: Which inhibition does the source give for `COCCOC(=O)C1=C(C)NC(C)=C(C(=O)OC/C=C/c2ccccc2)C1c1cccc([N+](=O)[O-])c1` (stereo unspecified) here?
A: The inhibition was 5.1% (active).

Q: `C[C@H]1CC2C3CCC4=CC(=O)C=C[C@]4(C)[C@@]3(Cl)[C@@H](O)C[C@]2(C)[C@@]1(O)C(=O)CO` (stereo partly specified) was tested. Which inhibition did it give?
A: The inhibition was 8.8% (active).

Q: With `CCCCCN(CCCCC)C(=O)C(CCC(=O)O)NC(=O)c1ccc(Cl)c(Cl)c1` (stereo unspecified) as the molecule, how does the inhibition read?
A: The inhibition was 3% (active).

Q: Which inhibition does the source give for `CN1C2CCCC1CC(NC(=O)c1nn(C)c3ccccc13)C2` (stereo unspecified) here?
A: The inhibition was 3% (active).

Q: For `O=c1c(O)c(-c2ccc(O)cc2O)oc2cc(O)cc(O)c12`, which inhibition is on record?
A: The inhibition was 41.5% (active).

Q: With `C[C@]12CCC(=O)C=C1CC[C@@H]1[C@@H]2C(=O)C[C@@]2(C)[C@H]1CC[C@]2(O)C(=O)CO` as the molecule, how does the inhibition read?
A: Its inhibition is 4.5% (active).

Q: How did the inhibition turn out when `CNC(=O)Oc1ccc2c(c1)[C@]1(C)CCN(C)[C@@H]1N2C` was run?
A: Its inhibition is 2.6% (active).

Q: With `CC(C)C[C@H](NC(=O)[C@H](O)[C@H](N)Cc1ccccc1)C(=O)O` as the molecule, how does the inhibition read?
A: The inhibition was 9.6% (active).

Q: Which inhibition does the source give for `Cc1ccc(/C(=C\CN2CCCC2)c2ccccn2)cc1` here?
A: The inhibition was -2.5%.

Q: `CC(C)Cn1c(=O)n(C)c(=O)c2[nH]cnc21` was tested. Which inhibition did it give?
A: Its inhibition is 1.8% (active).

Q: `NCCCCCCCCCCN` was tested. Which inhibition did it give?
A: Its inhibition is 0%.

Q: How did the inhibition turn out when `O=C(c1ccc(OCCCc2cnc[nH]2)cc1)C1CC1` was run?
A: The inhibition was -3.2%.

Q: `CN1CC(=O)N/C1=N\C(=O)Nc1cccc(Cl)c1` was tested. Which inhibition did it give?
A: Its inhibition is -0.1%.

Q: `Cc1cn([C@H]2C=C[C@@H](CO)O2)c(=O)[nH]c1=O` was tested. Which inhibition did it give?
A: The inhibition was 0.2% (active).

Q: How did the inhibition turn out when `COc1ccccc1N1CCN(CCN(C(=O)c2ccc(I)cc2)c2ccccn2)CC1` was run?
A: The inhibition was 11.2% (active).

Q: Which inhibition does the source give for `CC(=O)Oc1ccccc1C(=O)O` here?
A: Its inhibition is 0.3% (active).

Q: With `NC[C@H]1O[C@@H](n2cnc3c(N)ncnc32)[C@H](O)[C@@H]1O` as the molecule, how does the inhibition read?
A: The inhibition was -4.6%.
